High-throughput results deposited in PubChem by National Center for Advancing Translational Sciences (NCATS).
The list is not random: actives were taken first. Their share in the collection is about 11%.
Pf growth 96h = P. falciparum growth inhibition at 96 hour, primary screen for plastid delayed-death inhibitors; P. falciparum luciferase reporter growth, 96 h; Potency, µM (titrated, usually from 28.7 µM), for inactives: top-dose activity change, negative = inhibition, most hits filed as inhibitors; 320,000 tested, 6.9% active
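Luminescence readout: decreased luciferase signal marks inhibited growth of reporter-expressing P. falciparum in infected red cells (2% hematocrit, 0.05% parasitemia final), exposed to compound two generations (96 h, 37 C, 5% CO2).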
Pf growth 48h = inhibits P. falciparum growth in the first generation, 48 h | Potency, µM (highest dose often 28.7 µM), for inactives: at the top dose activity change, negative = inhibition, most hits filed as inhibitors | 310,000 tested, 5.9% active | P. falciparum luciferase growth in erythrocytes, 48 h
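Here the parasites carry a stable luciferase gene and grow inside erythrocytes in Albumax-based RPMI medium with compound for one erythrocytic cycle. Activity is scored as loss of luminescent signal.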
AMA1 RON2 block = AMA1-RON2 (P. falciparum) interaction inhibition. 360,000 tested, 0.2% active. Potency, µM (doses to about 58.2 µM), for inactives: at the highest dose activity change, negative = inhibition, actives largely listed as inhibitors. AID 720542. AlphaScreen AMA1-biotinylated RON2 peptide binding;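 also: 0% = vehicle wells and -100% = peptide control; nearly all actives have a fitted effect of over 45% in size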
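AMA1 (3D7) with his tag at 25 nM final met compounds first, then biotinylated RON2 peptide at 25 nM; detection used donor plus acceptor beads, 10 µg/mL apiece, read by AlphaScreen after 30 min at room temperature.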
HCV inhibitor = HCV inhibition. Huh7.5.1 HCVcc-Cre infection, luciferase reporter, 44 h. Potency, µM (titrated, usually from 41.8 µM), inactives show at the highest dose activity change, negative = inhibition, hits mostly inhibitors. 340,000 tested, 3.4% active
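1,000 cells/well; 4 h culture; + compound; + HCVcc-Cre (~0.5 moi); 44 h; luciferase substrate, RT 15 min; read 15 sec.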
* marks the source's active call; other numbers are inactive results; i = inactive; ? = inconclusive; . = no result given; [ ] = dose if it differs, or a comment. Calls follow the shape of the dose curve; as a rule, active = well fitted curve in the direction sought with a large enough effect; inconclusive = small, poorly fitted or top-dose-only effect, or another doubt; inactive = no such curve, though single readings can be large; an effect the other way counts as inactive or inconclusive. Unless noted, % is scaled to controls: 0 for no effect and ±100 for the full control effect; potency is read from the fitted curve at half-maximal effect.

SMILES	Pf growth 96h	Pf growth 48h	AMA1 RON2 block	HCV inhibitor
CN(Cc1ncc[nH]1)Cc1cn(-c2ccccc2)nc1-c1ccc2c(c1)OCO2	-17%	?	21%	-12%
CCOC(=O)/C=C/C(=O)Nc1ccc(-c2nnc3n2CCCCC3)cc1	0.33µM*	?	-1%	14%
Nc1ccc(Br)cc1C(=O)c1ccccc1	-1%	8%	-21%	-1%
OC[C@@H]1CN(Cc2ccncc2)C[C@H](n2cnc3c(NC4CCCC4)ncnc32)O1	.	.	0%	.
COC(=O)C1=C(N)Oc2cc(N(C)C)ccc2C1c1ccccc1OC (stereo not given)	25%	?	-7%	6.3µM*
O=C(C[C@H]1C/C=C\C[C@H](NC(=O)OCC2c3ccccc3-c3ccccc32)C(=O)OC[C@@H]2CCCN2C1=O)NCCO	.	.	20%	7%
CN(C)c1ccc(N2CC(C)(C)C2=O)cc1	52%	-3%	-9%	-20%
Cc1cc(Cl)ccc1NC(=O)/C=N/O	3%	1.9µM*	-5%	10%
CCc1nc2ccc(C(=O)N3CCN(C(=O)c4ccco4)CC3)cn2c1N(CCC(C)C)CCN(C)C	.	.	18%	.
O=C(Nc1ccc2nc(C3CC3)n(Cc3ccc(F)cc3)c(=O)c2c1)c1ccco1	.	1.9µM*	?	22µM*
Cc1cccc(S(=O)(=O)N/N=c2\sc3ccccc3n2C)c1	28%	35%	-1%	9%
CCOC(=O)C1(CCc2ccccc2)CCN(Cc2ccc(O)cc2)CC1	5%	?	8%	?
O=C(CN1C(=O)COc2ccc(Cl)cc21)NC1CC1	?	11%	13%	2%
COc1ccc(Oc2coc3c(CN(C)C)c(O)ccc3c2=O)cc1	.	12%	-11%	-27%
CCCOc1ccc(CNC(=S)Nc2ccccc2)cc1Cl	-1%	.	49%	16µM*
Cn1cc(CC(=O)N2CCN(c3ccc(Cl)cc3)CC2)c2ccccc21	12µM*	-9%	-28%	?
O=[N+]([O-])c1cnc2nc(-c3ccncc3)nn2c1O	59%	37%	42%	8%
Cc1cc(C)c(CSc2ncc(-c3ccc([N+](=O)[O-])cc3)[nH]2)c(C)c1	?	?	?	11µM*
COC(=O)C1=C(c2cccc(OCc3ccccc3)c2)C[C@@H]2CC[C@H]1N2C(=O)NCc1ccccc1OC	?	7.4µM*	10%	?
O=C(Oc1c(Cl)cc(Cl)c2ccccc12)N1CCCCC1	12µM*	.	5%	?
CCc1ccc(NC(=S)Nc2ccc(S(=O)(=O)Nc3ncccn3)cc2)cc1	23%	9%	14%	0%
CCCCc1c(-c2ccccc2OC)ncn1Cc1cccc(-c2ccccc2)c1	.	.	-13%	.
O=C(NC(=S)Nc1cccc([N+](=O)[O-])c1)c1ccco1	8.3µM*	56%	6%	7%
O=C(NNC(=O)c1ccccc1[N+](=O)[O-])c1csc(N2CCOCC2)n1	42%	23%	67%	23%
Cc1cccc(NC(=O)CSc2nc(=O)n(CCCN3CCOCC3)c3c2CCCC3)c1	?	?	16%	10%
SMILES	Pf growth 96h	Pf growth 48h	AMA1 RON2 block	HCV inhibitor
CCNc1nc(NC(C)C)nc(N(C#N)CCOc2ccccc2)n1	.	?	-17%	22µM*
CC(C)CCN1CCNC(=O)C1CC(=O)N(C)CCCN1CCOCC1 (stereo not given)	88%	37%	14%	.
Cc1c(C(=O)OC2CCCC2)[nH]c2c1C(=O)CC(c1ccco1)C2 (stereo not given)	?	7.4µM*	-22%	?
Cc1cc(C)nc(SCCn2c(N3CC(C)OC(C)C3)nc3c2c(=O)n(C)c(=O)n3C)n1 (stereo not given)	20%	-6%	-6%	14%
CCOC(=O)C1(CCc2ccccc2)CCN(Cc2cccc3c2OCO3)CC1	i	?	-5%	10µM*
CC(C)CCn1c(=O)c(C(=O)NCc2ccco2)c(O)c2ccccc21	-28%	?	-10%	?
Cn1c(N)c(C(=O)COC(=O)Cc2ccc(Cl)c(Cl)c2)c(=O)n(C)c1=O	.	.	5%	0%
CN(CC(=O)Nc1ccccc1Cl)C(=O)CSc1nnc(N)s1	5%	0%	1%	11%
COc1ccc(-c2cc(C(F)(F)F)n3nc(C(=O)Nc4cc(C)on4)cc3n2)cc1OC	2%	?	10%	?
CCCC(=O)NCc1nc2ccccc2n1CC(=O)c1ccccc1	?	-12%	-4%	11%
C#CCOCCOCCOCCNc1nc(N2CCN(C(=O)[C@H]([C@@H](C)CC)n3cc([C@@H](N)CC(C)C)nn3)CC2)nc(N2CCN(C(=O)[C@H]([C@@H](C)CC)n3cc([C@@H](N)CC(C)C)nn3)CC2)n1	1.9µM*	1.7µM*	25%	23%
Cc1cc(OC(=O)c2cccs2)c2c3c(c(=O)oc2c1)CCCC3	54%	5.9µM*	-7%	?
O=C(CSC1=NC2(CCCCC2)N=C1c1ccccc1)Nc1ccc2c(c1)OCCO2	?	10µM*	0%	11µM*
COC(=O)C1=C(c2ccc(OC)c(OC)c2)C[C@@H]2CC[C@H]1N2C(=O)NCc1cccc2ccccc12	0.23µM*	0.52µM*	5%	-21%
CCOC(=O)[C@H]1[C@H]2COc3ccc(Br)cc3[C@@H]2N2C(=O)c3ccc(Cl)cc3NC(=O)[C@@]12C	?	9.3µM*	-3%	2%
Cc1ccc(-c2csc(N3CCC[C@@H]3C(=O)NCCn3c(C(F)(F)F)nc4ccccc43)n2)cc1	2.3µM*	?	15%	?
CCOc1cc2c(cc1OCC)-n1cccc1C(c1ccc(F)cc1)NC2 (stereo not given)	20%	?	?	-18%
Cc1ccc(C)c(S(=O)(=O)NCc2ccc(C(=O)N3CCCCCC3)cc2)c1	7.4µM*	?	-17%	-5%
CCN(CC)C(=O)CN(c1cc2c(cc1OC)oc1ccccc12)S(=O)(=O)c1ccc(C)cc1	.	12µM*	-14%	?
CCOC(=O)C1=C(N)OC2=C(C(=O)CC(C)(C)C2)C1c1ccc(C)s1 (stereo not given)	0%	-8%	-15%	-7%
O=C(Nc1cccc2ncccc12)c1cc([N+](=O)[O-])ccc1Cl	12µM*	5%[0.00184 µM]	3%	8.9µM*
Cc1cc(C)cc(NC(=O)Cc2ccc(S(=O)(=O)N3CCCC3)s2)c1	?	?	-10%	10%
O=[N+]([O-])c1ccc(Cl)cc1NCC1CCCO1 (stereo not given)	14%	-13%	1%	7%
O=C(NN=C1c2ccccc2-c2ccccc21)c1ccccc1	8.3µM*	-1%	95%	?
C/C=C/COC(=O)c1[nH]c2c(c1C)C(=O)CC(c1ccco1)C2 (stereo not given)	-34%	1.5µM*	0%	?
CCN(C[C@H]1N[C@@](C)(C(=O)OC)[C@H]2C(=O)N(C)C(=O)[C@@H]12)S(=O)(=O)c1ccc(F)cc1	.	.	12%	49%
O=C(NCc1cccc(Br)c1)C1CC(c2ccccc2C(F)(F)F)=NO1 (stereo not given)	48%	30%	-3%	-27%
S=C1SCN(Cc2cccnc2)CN1Cc1cccnc1	?	1.9µM*	89%	-75%
